# Screens as filed in PubChem BioAssay.
# TRHR enhancer-1: qHTS for Small Molecule Agonists and Allosteric Enhancers of Human TRH Receptor: Primary Screen for Enhancers; TRHR cells, fluo-8 calcium fluorescence, EC20 TRH enhancement; hit rate 0.66% among 360,000; enhancement, % at 2 µM; AID 493056, 2011; in the data active means enhancement above about 30%; further: 0% is about no effect
#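 Enhancer read-out: after compound pinning and an initial kinetic agonist-mode read, an EC20 of TRH (10 nM final) was injected and fluo-8 calcium signal (Ex 480/Em 530) followed at 1 s/cycle for 100 cycles in TRHR-expressing cells.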
# D1 PAM: Potentiators of Human D1 Dopamine Receptor: qHTS; AID 504651, 2011; HEK293 TREx D1 cells, calcium flux, dopamine EC20 potentiation; potentiation, % at 10 µM; hit rate 0.036% among 360,000; D(1A) dopamine receptor (Homo sapiens), P21728; in the data active means potentiation above about 30%; further: 0% is about no effect
# Target sequence (P21728 whole entry, looked up): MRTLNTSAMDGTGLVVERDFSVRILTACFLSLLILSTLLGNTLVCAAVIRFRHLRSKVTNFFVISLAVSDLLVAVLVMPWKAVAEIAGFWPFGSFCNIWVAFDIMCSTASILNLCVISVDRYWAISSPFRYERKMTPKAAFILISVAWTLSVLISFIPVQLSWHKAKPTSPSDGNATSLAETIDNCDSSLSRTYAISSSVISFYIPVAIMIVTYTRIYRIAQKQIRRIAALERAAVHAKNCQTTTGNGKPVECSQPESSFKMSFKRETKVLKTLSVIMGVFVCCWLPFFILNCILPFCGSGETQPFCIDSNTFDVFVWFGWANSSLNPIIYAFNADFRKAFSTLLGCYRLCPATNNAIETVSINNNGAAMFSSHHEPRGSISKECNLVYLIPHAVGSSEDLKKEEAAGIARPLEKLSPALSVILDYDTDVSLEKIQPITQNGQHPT
# TRHR agonist-1: qHTS for Small Molecule Agonists and Allosteric Enhancers of Human TRH Receptor: Primary Screen for Agonists; TRHR cells, calcium flux fluo-8, FDSS agonist mode; activation, % at 2 µM; hit rate 0.18% among 360,000; AID 493084, 2011; in the data active means activation above about 30%; further: 0% is about no effect
#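 TRHR-expressing cells, plated overnight in medium with 10% serum, were loaded with fluo-8 calcium dye at room temperature. After a 10 s baseline, library compound was pin-added and calcium release was recorded kinetically (ex 480/em 530) as agonist response.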
# Epigenetic reg: Quantitative High-Throughput Screen for Regulators of Epigenetic Control; murine LDR cells, GFP reporter derepression, 30 h; Potency, µM (top dose mostly 53.9 µM), for the others: at the top dose GFP activation, usual class: activators; hit rate 0.2% among 280,000; further: potency means the concentration at half of the fitted maximal effect; % of control where 0% means no effect; nearly all actives have a fitted effect of over 60% in size
#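 Reporter derepression read as number of fluorescent GFP-positive objects, 20-120 um in size, counted by laser-scanning cytometer. Mouse LDR line with an epigenetically silenced CMV-GFP locus; compound incubation 30 h, 37 C.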
# D1 ag: Allosteric Agonists of the Human D1 Dopamine Receptor: qHTS; D(1A) dopamine receptor (Homo sapiens), P21728; HEK293 T-REx D1 cells, calcium flux, agonist mode; activation, % at 2 µM; hit rate 1% among 360,000; AID 504660, 2011; in the data active means activation above about 30%; further: 0% is about no effect
#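 Inducible HEK293 T-REx D1 cells, force-coupled to calcium signalling, were plated at 4000 cells/well with tetracycline and held overnight at 30 C. After no-wash calcium dye loading, compound-evoked calcium rise over 180 s flagged agonists.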
# D1 antagonist: Antagonist of Human D 1 Dopamine Receptor: qHTS | D(1A) dopamine receptor (Homo sapiens), P21728 | HEK293 TREx D1 cells, calcium flux, dopamine EC80; stronger effect = lower value | activity change, negative = inhibition, % at 10 µM | hit rate 3.2% among 360,000; in the data active means activity change below about -30%; further: on the % scale 0 is the no-effect control and ±100 the full control effect
#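 Kinetic fluorescence of a calcium dye serves as the read-out. D1-expressing Hek293 Trex cells, induced overnight at 30 C, are exposed to compound for 180 s before an EC80 dopamine addition, then read 180 s further.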
# TRHR enhancer-2: qHTS for Small Molecule Agonists and Allosteric Enhancers of Human TRH Receptor: Confirmation Screen for Enhancers; shares compounds with TRHR enhancer-1; TRH receptor cell assay, enhancer confirmation qHTS; activity change, negative = inhibition, % at 46.1 µM; 970 tested, under 10 active; AID 493076, 2011;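 further: compound effect scored on response to added TRH at EC20 of 10 nM; 0% is about no effect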
# TRHR agonist-2: qHTS for Small Molecule Agonists and Allosteric Enhancers of Human TRH Receptor: Confirmation Screen for Agonists; shares compounds with TRHR enhancer-1; TRHR-expressing cells, agonist activation read-out; Potency, µM (top dose mostly 46.1 µM), for the others: at the highest dose activation, usual class: activators; hit rate 8% among 970; AID 493078, 2011; further: potency means the concentration at half of the fitted maximal effect; 0% is about no effect; nearly all actives have a fitted effect of over 75% in size
# An asterisk follows results filed as active; ? = inconclusive; . = no result given; [ ] = remark or other dose. A selection: hits, their analogues and other compounds. The true share with any hit is near 4.6%. Unless noted, the call rests on the fitted dose curve; in most records, active means well fitted curve in the direction sought with a large enough effect; inconclusive means small, poorly fitted or top-dose-only effect, or another doubt; inactive means no such curve, though single readings can be large; an effect the other way counts as inactive or inconclusive.
SMILES,TRHR enhancer-1,D1 PAM,TRHR agonist-1,Epigenetic reg,D1 ag,D1 antagonist,TRHR enhancer-2,TRHR agonist-2
C=C/C1=C/Cc2ccccc2C(C[N+](=O)[O-])C(C(=O)OC)(C(=O)OC)C1 (centres undefined),.,.,.,-2.0%[10.1 µM],.,.,.,.
CC(C)Oc1ccc(/C=C(/NC(=O)c2ccccc2)C(=O)NCCC(=O)O)cc1,47.0*,-1.0,0.5,0.0%,1.1,-16.2,-2.3,-0.3%
O=C(CSC1=NC(=O)C(c2ccccc2)C(=O)N1)Nc1ccccc1Cl (centres undefined),-0.2,-0.4,0.4,0.7%,-0.5,-10.1,.,.
CC1(C)CN=C(N(Cc2ccccc2)C(=O)Nc2ccccc2)S1,42.0*,-2.6,3.2,8.0%,11.3,1.7,3.7,?
Cc1ccc2cc3c(NC(=O)C4CCCO4)nn(CC(C)C)c3nc2c1 (centres undefined),47.3*,-1.1,-0.4,1.0%,2.9,.,?,1.1%
Cc1cc(SC(C)C(=O)NCC(=O)Nc2ccc(F)c(F)c2F)nc2ccccc12 (centres undefined),43.5*,2.4,0.1,-1.0%,0.9,4.0,?,2.4%
CCOC(=O)Cc1csc(SCC(=O)NC2CCCC2)n1,51.6*,-7.8,0.0,.,1.5,-11.6,-5.4,0.4%
COc1ccccc1-c1c(-c2ccc(OCC(=O)NN)cc2O)n[nH]c1C(F)(F)F,-1.8,2.0,0.5,1.1%,1.4,-9.9,.,.
NNc1nc(Nc2ccccc2)nc(N2CCCCC2)n1,-0.9,6.7,0.0,1.4%,0.1,5.9,.,.
Cn1c(-c2ccc3ccccc3n2)nc2cnccc21,53.7*,-5.5,-1.3,0.0%,2.0,8.8,?,-0.4%
CC1(c2ccc(Cl)cc2)NC(=O)N(CC(=O)NCCC2=CCCCC2)C1=O (centres undefined),80.7*,1.0,0.2,.,4.2,12.4,0.3,0.9%
COc1ccc(C(=O)/C=C/c2cn(CC(O)CN3CCN(C)CC3)c3ccccc23)cc1OC (centres undefined),-1.3,-5.0,12.7,?,7.7,20.3,.,.
NC(=O)CC(NC(=O)Cc1ccc(Br)cc1)c1ccc(N2CCC(Br)CC2)c([N+](=O)[O-])c1 (centres undefined),51.7*,-0.8,0.0,-4.7%,1.8,15.1,-12.6,-0.6%
CCCCNS(=O)(=O)c1ccc(NC(=O)C(Sc2ccccc2)c2ccccc2)cc1 (centres undefined),1.9,-4.1,27.2,-0.9%,13.5,14.9,-2.9,?
CCOC(=O)c1c(/N=C/C2=C(O)CCCC2=O)sc(C)c1C,-11.9,4.9,-2.4,-1.9%,-1.3,-21.7,.,.
Cc1ccc2c(c1)c(Sc1ccccc1)c(CC(=O)O)n2C,20.4,8.0,99.0*,0.0%,2.6,8.4,-6.9,1.2%
CC(C)n1cnc2c(NCc3ccccc3)cc(Cc3ccc(F)cc3)cc21,-3.9,5.0,-0.1,.,-1.2,24.0,.,.
COc1ccc(NC(=O)CN(C)C(=O)CNC(=O)c2sc3ccccc3c2Cl)cc1,44.7*,-8.7,0.1,.,0.6,-1.0,0.8,1.2%
COCCCNC(=O)CCCn1c(=O)c2cccn2c2ccccc21,1.6,0.0,0.1,2.2%,-0.7,-0.9,.,.
C=C[C@H]1CCC=C2C(=O)CCC[C@@H]21,.,.,.,0.8%,.,.,.,.
COc1ccc(-n2ncc3c(N(C)C4CCCCC4)ncnc32)cc1,-13.7,0.6,1.3,.,4.2,-17.3,.,.
O=C(c1cc2ccccc2oc1=O)N(Cc1cccs1)CC1CCCO1 (centres undefined),3.0,-1.4,-0.4,1.1%,2.1,-16.0,.,.
CCOCCCNC(=O)C(Cc1ccccc1)NS(=O)(=O)c1ccc2c(c1)c(=O)n(C)c(=O)n2C (centres undefined),6.8,-1.4,0.1,-0.3%,-4.2,-1.5,.,.
CCN(CC)N=Nc1ccc(S(N)(=O)=O)cc1,57.5*,-7.0,0.3,-4.3%,8.8,-5.0,2.7,2.8%
CC1CCN(c2nc3ccccc3nc2SCC(=O)Nc2ccccc2C(C)C)CC1,-1.5,0.3,1.3,-0.1%,2.2,9.7,.,.
SMILES,TRHR enhancer-1,D1 PAM,TRHR agonist-1,Epigenetic reg,D1 ag,D1 antagonist,TRHR enhancer-2,TRHR agonist-2
Cc1ccc(O)c(NC(=O)c2ccccc2-c2ccccc2C(=O)O)c1,43.4*,4.7,0.4,.,5.4,-0.5,-1.6,7.0%
CSCCC(NS(=O)(=O)c1ccc2c(c1)oc(=O)n2C)C(=O)N1CCN(c2cc(Cl)ccc2C)CC1 (centres undefined),-3.1,-0.1,-0.2,-1.1%,1.6,-8.9,.,.
OCCc1ccc(O)c(-n2nc3ccccc3n2)c1,44.1*,0.2,0.2,.,4.0,-6.6,-0.1,6.5%
CCO[C@H]1OC(C(=O)NC2CC2)=C[C@@H](C)[C@@H]1CCCO,44.1*,5.0,-0.5,0.0%,-2.7,15.8,-1.0,-0.7%
COc1c(C)cc(C(=O)C2CCCN(C(=O)CCc3scnc3C)C2)cc1C (centres undefined),52.7*,-6.2,-0.8,-4.3%,3.8,-0.2,-2.7,-0.5%
N#Cc1c(-c2ccccc2)cc(-c2ccc3c(c2)OCO3)[nH]c1=O,53.5*,-2.0,-0.8,.,0.1,10.7,-6.3,3.0%
CC(NCC(O)COc1ccc(S(=O)(=O)N2CCOCC2)cc1)c1ccccc1 (centres undefined),-6.9,-10.6,0.7,-1.5%,7.5,0.5,.,.
COc1ccc(N(CC(=O)Nc2cccc(C(C)=O)c2)S(C)(=O)=O)cc1OC,52.8*,6.2,0.6,-1.6%,1.0,-5.9,-8.0,-0.5%
O=C(COc1ncnc2ccccc12)NCCc1ccccc1,58.5*,-10.2,-0.1,-1.9%,2.2,-43.9*,-1.6,-0.8%
CCCCOc1ccc(C(=O)NCC(=O)N2CC(C)CC(C)C2)cc1 (centres undefined),-3.1,.,39.9*,.,3.9,-2.8,-7.0,5.0%
CCOC(=O)C1CCN(c2ncnc3c2cnn3-c2ccc(Cl)cc2)CC1,-7.0,-10.8,0.2,2.0%,9.7,-7.1,.,.
